# Legend:
# Assay in all cases: PBM binding z-score (relative to random genomic background probes); higher = stronger binding; sequences stand for … in GC…GCGATTGACAGCGTAGAATGAAGG
# [1] = system: RARb homodimer (NR concentration 270 nM)
# Summary of the method: (§1)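 Ligand-free nuclear receptor dimers were bound for 1 h to custom Agilent 4×180K protein-binding microarrays. Detection used antibodies against each partner (one per run). Binding z-scores rest on regression-normalized fluorescence, with random background probes as the reference.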
# [2] = system: RARg:RXRa (NR concentration 270 nM, RXRa partner concentration 90 nM)
# Summary of the method: as §1
# [3] = system: RARg homodimer (NR concentration 270 nM)
# Summary of the method: as §1
# [4] = system: RXRa DBDmut IVT, anti-RXR (DBD mutation: RXRa K156A/R161A, NR concentration 90 nM)
# Summary of the method: as §1
# [5] = system: RXRa homodimer (NR concentration 180 nM)
# Summary of the method: as §1
# [6] = system: THRa:RXRa (NR concentration 90 nM, RXRa partner concentration 90 nM)
# Summary of the method: as §1
# [7] = system: THRa homodimer (NR concentration 90 nM)
# Summary of the method: as §1
# [8] = system: VDR homodimer (NR concentration 270 nM)
# Summary of the method: as §1
sequence,measurement,setting,value
ACTAGCAGGCCAAGTTTGGCTCACTCAAACAAAG,PBM binding z-score,[1],-0.243
same,PBM binding z-score,[2],-0.36
same,PBM binding z-score,[3],-0.0918
same,PBM binding z-score,[4],-0.118
same,PBM binding z-score,[5],-0.415
same,PBM binding z-score,[6],-0.267
same,PBM binding z-score,[7],-0.863
same,PBM binding z-score,[8],-0.448
CCGACTAGGGCAAGGTTACCATAACGCACAGCCA,PBM binding z-score,[1],1.42
same,PBM binding z-score,[2],1.33
same,PBM binding z-score,[3],1.66
same,PBM binding z-score,[4],0.121
same,PBM binding z-score,[5],1.08
same,PBM binding z-score,[6],1.23
same,PBM binding z-score,[7],0.242
same,PBM binding z-score,[8],0.0806
CGACCAAGGTCAAGGTCAGTGAAAGAGACTCGAA,PBM binding z-score,[1],4.91
same,PBM binding z-score,[2],6.66
same,PBM binding z-score,[3],7.49
same,PBM binding z-score,[4],3.4
same,PBM binding z-score,[5],6.54
same,PBM binding z-score,[6],4.31
same,PBM binding z-score,[7],2.79
same,PBM binding z-score,[8],2.52
TAGCCTAGGTCAGATCGGCCCAGTATACGCTATA,PBM binding z-score,[1],1.84
same,PBM binding z-score,[2],2.5
same,PBM binding z-score,[3],3.35
same,PBM binding z-score,[4],-0.434
same,PBM binding z-score,[5],1.35
same,PBM binding z-score,[6],1.98
same,PBM binding z-score,[7],-0.12
same,PBM binding z-score,[8],-0.474
CCTCGTAGGACAGAAGGTCAGAGCTGTCCGCTTT,PBM binding z-score,[1],3.4
same,PBM binding z-score,[2],3.02
same,PBM binding z-score,[3],3.4
same,PBM binding z-score,[4],0.251
same,PBM binding z-score,[5],2.18
same,PBM binding z-score,[6],1.7
same,PBM binding z-score,[7],-0.0633
same,PBM binding z-score,[8],0.412
TGAATGAGGTTGAAGATCAGGGAACGTGGCGTCG,PBM binding z-score,[1],-0.485
same,PBM binding z-score,[2],0.258
same,PBM binding z-score,[3],0.179
same,PBM binding z-score,[4],-0.182
same,PBM binding z-score,[5],0.787
same,PBM binding z-score,[6],0.467
same,PBM binding z-score,[7],-0.42
same,PBM binding z-score,[8],-0.192
TCATATCGGTAAACAGGTGAAAGTCCGTAAGTTA,PBM binding z-score,[1],0.664
same,PBM binding z-score,[2],0.475
same,PBM binding z-score,[3],0.211
same,PBM binding z-score,[4],1.26
same,PBM binding z-score,[5],0.834
same,PBM binding z-score,[6],0.552
same,PBM binding z-score,[7],0.248
same,PBM binding z-score,[8],0.533
CGTCCTAGGTCAAGGTCAGTGAAAGAGACTCGAA,PBM binding z-score,[1],4.34
same,PBM binding z-score,[2],5.41
same,PBM binding z-score,[3],6.43
same,PBM binding z-score,[4],2.02
same,PBM binding z-score,[5],4.55
same,PBM binding z-score,[6],3.82
same,PBM binding z-score,[7],2.95
same,PBM binding z-score,[8],1.93
CCTACTGAGCCAAAGGTCATTGATTCCAATGCTC,PBM binding z-score,[1],4.56
same,PBM binding z-score,[2],5.34
same,PBM binding z-score,[3],4.83
same,PBM binding z-score,[4],2.32
same,PBM binding z-score,[5],5.76
same,PBM binding z-score,[6],3.33
same,PBM binding z-score,[7],1.26
same,PBM binding z-score,[8],3.3
AGAATGAGGCTATACGTAGATCAGGGAAGAAAGT,PBM binding z-score,[1],-0.0625
same,PBM binding z-score,[2],0.222
same,PBM binding z-score,[3],0.232
same,PBM binding z-score,[4],-0.0879
same,PBM binding z-score,[5],-0.0272
same,PBM binding z-score,[6],0.084
same,PBM binding z-score,[7],-0.165
same,PBM binding z-score,[8],-0.0917
AGTCAAAGTTCAGTACGAGGTAACGTAAAGCACG,PBM binding z-score,[1],3.01
same,PBM binding z-score,[2],4.32
same,PBM binding z-score,[3],4.54
same,PBM binding z-score,[4],3.09
same,PBM binding z-score,[5],2.66
same,PBM binding z-score,[6],3.64
same,PBM binding z-score,[7],1.21
same,PBM binding z-score,[8],2.62
GCGACTGGGGCATAGCAGGTTACCATAAGGTTGG,PBM binding z-score,[1],1.04
same,PBM binding z-score,[2],0.402
same,PBM binding z-score,[3],0.629
same,PBM binding z-score,[4],-0.432
same,PBM binding z-score,[5],0.456
same,PBM binding z-score,[6],2.44
same,PBM binding z-score,[7],-0.122
same,PBM binding z-score,[8],-0.335
TAGCCTAGGTCATGCGGGCTAGTATAGTGTCGGC,PBM binding z-score,[1],2.99
same,PBM binding z-score,[2],3.77
same,PBM binding z-score,[3],3.75
same,PBM binding z-score,[4],0.197
same,PBM binding z-score,[5],2.92
same,PBM binding z-score,[6],3.15
same,PBM binding z-score,[7],0.88
same,PBM binding z-score,[8],0.2
ATATGTAGGTTAGCTGGGGACATTCAGACTAGGC,PBM binding z-score,[1],1.29
same,PBM binding z-score,[2],0.981
same,PBM binding z-score,[3],1.34
same,PBM binding z-score,[4],0.879
same,PBM binding z-score,[5],0.737
same,PBM binding z-score,[6],4.93
same,PBM binding z-score,[7],2.11
same,PBM binding z-score,[8],1.3
